# Bioassay records (PubChem)
# An excerpt weighted towards active compounds, which were near 8% of everything screened.
# HT1080 IDH1KD tx = qHTS for induction of synthetic lethality in tumor cells producing 2HG: qHTS for the HT-1080-IDH1KD cell line. Potency, µM (titrated, usually from 46.1 µM), for inactives: at the top dose activity, negative = toxicity, actives largely listed as cytotoxic. HT-1080 IDH1 knockdown viability, ATP luminescence, 48 h. AID 686971, 2013. hit rate 2% among 360,000;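 also: 0% = DMSO wells and -100% = cell-free medium wells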
#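 Viability of IDH1-knockdown HT-1080 fibrosarcoma cells was assessed by CellTiter-Glo after 48 h at 37 °C with titrated compound; concentration-effect curves were classified by fit quality and response size.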
# MCF10A rereplic = A quantitative high throughput screen for small molecules that induce DNA re-replication in MCF 10a normal breast cells. Potency, µM (doses to about 46.1 µM), for inactives: at the highest dose activity, positive = re-replication, usual class: activators. hit rate 2.9% among 350,000. MCF 10A DNA re-replication, Hoechst nuclear intensity, 48 h. AID 624296, 2012; also: % of control where 0% means no effect; nearly all actives have a fitted effect of over 50% in size
# KB-V1 cytotox = qHTS assay for MDR1-selective chemotherapeutics: Primary screen using the drug-selected MDR subline cells KB-V1. KB-V1 MDR cells viability, CellTiter-Glo, 72 h. Potency, µM (highest dose often 46.1 µM), actives largely listed as cytotoxic. hit rate 3.4% among 400,000. AID 1347076, 2019; also: % is scaled to controls: 0 for no effect and ±100 for the full control effect; nearly all actives have a fitted effect of over 60% in size
#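 Cells of the MDR subline KB-V1 are plated, dosed with compound at multiple concentrations, and incubated 72 h at 37 degrees C; CellTiter-Glo is then added and luminescence read after 10 min.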
# SW480 rerep = A quantitative high throughput screen for small molecules that induce DNA re-replication in SW480 colon adenocarcinoma cells | hit rate 1.8% among 340,000 | AID 624297, 2012 | SW480 DNA re-replication, Hoechst DNA content imaging, 48 h | Potency, µM (doses to about 46.1 µM), inactives show top-dose re-replication activation, actives largely listed as activators; also: % of control where 0% means no effect; nearly all actives have a fitted effect of over 55% in size
#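 DNA re-replication was detected as more nuclei of elevated Hoechst intensity after 48 hr exposure to compound (23 nL pinned per well of 250 cells).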
# HT1080NT lethal = qHTS for induction of synthetic lethality in tumor cells producing 2HG: qHTS for the HT-1080-NT fibrosarcoma cell line. HT-1080-NT fibrosarcoma viability, CellTiter-Glo ATP luminescence, 48 h. Potency, µM (series often up to 46.1 µM), for the others: at the top dose activity, negative = less viability, most hits filed as cytotoxic. hit rate 1.6% among 360,000;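 also: NT is the 2HG producing partner of a matched IDH1 knockdown line; 0% = DMSO-treated cells and -100% = media-only wells without cells; nearly all actives have a fitted effect of over 55% in size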
#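 Fibrosarcoma NT cells, 750 per well in 5% FBS RPMI, were exposed to compound for 48 hours. Viability: CellTiter-Glo luminescence.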
# KB-3-1 tox = qHTS assay for MDR1-selective chemotherapeutics: Primary screen using the parental adenocarcinoma cell KB-3-1; Potency, µM (doses to about 46.1 µM), hits mostly cytotoxic; hit rate 1.4% among 400,000; KB-3-1 viability, CellTiter-Glo ATP luminescence, 72 h; AID 1347075, 2019; also: % is scaled to controls: 0 for no effect and ±100 for the full control effect; nearly all actives have a fitted effect of over 60% in size
#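 Cytotoxicity in the drug-sensitive parental line KB-3-1 was scored as loss of CellTiter-Glo luminescence following 72 h incubation with compound. Values come from curve fitting of normalized concentration-response data.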
# * hit, by the source's call; i = inactive; ? = inconclusive; . = no result given; [ ] = dose if it differs, or a comment. Calls follow the shape of the dose curve; as a rule, active = well fitted curve in the direction sought with a large enough effect; inconclusive = small, poorly fitted or top-dose-only effect, or another doubt; inactive = no such curve, though single readings can be large; an effect the other way counts as inactive or inconclusive. Potency is read from the fitted curve at half-maximal effect.
SMILES,HT1080 IDH1KD tx,MCF10A rereplic,KB-V1 cytotox,SW480 rerep,HT1080NT lethal,KB-3-1 tox
COc1ncccc1-c1cnc2cccnn12,?,.,i,.,19%,i
CN1C(=O)CC(Nc2cccc3cccc(N)c23)C1=O (stereo not drawn),-12%,?,i,-1%[1.84 µM],-17%,i
C=CCSc1nnc(C)c(/C=C/Nc2ccc(Cl)cc2)n1,-16%,21µM*,i,?,-9%,i
O=C1OC(Nc2nc(-c3ccc(F)cc3)cs2)c2ccccc21 (stereo not drawn),23µM*,21µM*,?,26µM*,?,i
CCCCC(=O)/C=C/n1c(=S)oc2ccccc21,3.7µM*,2.9µM*,?,6.5µM*,10µM*,?
CC(C)(C)c1ccc(OCCCNC2CCCC2)cc1,?,16µM*,?,?,?,?
CC(CN1CCCCC1)OC(=O)COc1ccc(Cl)cc1 (stereo not drawn),-1%,-2%,i,-2%,3%,i
COc1ccc(OCC(O)CN2CCN(c3ccccc3)CC2)cc1 (stereo not drawn),10%,4%,i,2%,17%,i
Cc1[nH]n(C(N)=S)c(=O)c1N=Nc1ccccc1C(F)(F)F,-10%,6%,i,-19%,-5%,i
O=C(O)c1ccccc1C(=O)OCC1CCC(=NO)CC1 (stereo not drawn),1%,.,i,.,-1%,i
Cc1ccc2c(Sc3ccc(Cl)cc3)c(C(=O)NCCC(C)C)[nH]c2c1,.,.,i,.,.,i
NC(=S)N(c1ccccc1)c1ccccc1,10%,0%,i,2%,8%,i
Cc1ccc(NC(=O)/C=C/c2ccc([N+](=O)[O-])s2)cc1,?,5.8µM*,?,8.2µM*,?,?
O=C(Nc1ccc2oc(-c3ccccc3)nc2c1)c1cccs1,-10%,8%,i,-5%,-16%,i
CCOc1ccc(NC(=O)c2ccc(NC(=O)c3ccccc3Br)cc2)cc1,-15%,?,i,-5%,-23%,i
Cc1cc2oc(=O)cc(CSc3nc(N)cc(N)n3)c2cc1C,-15%,-3%,?,-1%,-16%,i
COc1ccc(N(Cc2ccccc2)C(=O)c2ccccc2[N+](=O)[O-])cc1,-5%,4%,15µM*,9%,-10%,?
COc1cc(O)c(C(CC(=O)N2CCOCC2)c2ccc3c(c2)OCO3)c(OC)c1 (stereo not drawn),3%,19%,i,-4%,-2%,?
CCCCCCCn1ccc(=N)cc1,?,?,i,?,?,4.6µM*
O=C(N/N=C/c1c(O)n(-c2ccccc2Cl)c(=O)c2ccccc12)C1COc2ccccc2O1 (stereo not drawn),?,21µM*,?,?,?,?
CCC(=O)NC(=S)Nc1cccc(Cl)c1N1CCCCC1,5.6µM*,?,i,11µM*,4.5µM*,?
COc1ccc(C(O)Cc2nc3ccccc3n2C)cc1OC (stereo not drawn),2%,-8%,i,0%[9.22 µM],14%,i
CCN(CC)CCOc1ccc(-c2nc3cc(Cl)ccc3s2)cc1,.,24µM*,.,19µM*,.,.
O=C(NC1CCCC1)c1sc(=S)n2c1[nH]c(=O)c1ccccc12,-42%,?,?,?,-2%,12µM*
Cc1ncoc1C(=O)N1CCc2c([nH]c3ccccc23)C1c1ccccc1F (stereo not drawn),-20%,19%,i,-1%,?,i
SMILES,HT1080 IDH1KD tx,MCF10A rereplic,KB-V1 cytotox,SW480 rerep,HT1080NT lethal,KB-3-1 tox
CCCCn1c(=NC(C)=O)c(C#N)cc2c(=O)n3cccc(C)c3nc21,-4%,12µM*,i,21µM*,4%,?
CCN1/C(=C/c2ccc3ccccc3[n+]2CCCS(=O)(=O)[O-])C=Cc2cc(C)ccc21,-17%,0%,i,-4%,-14%,i
CC(=O)Nc1ccc(-c2nnn(CC(=O)Nc3ccc4c(c3)OCO4)n2)cc1Cl,2%,-7%,?,?,-1%,i
Cc1ccc(Cn2cnc3ccccc32)cc1C,-30%,18%,21µM*,1%,-8%,8.2µM*
O=C(Nc1nc(-c2ccco2)c(-c2ccco2)s1)c1cnccn1,?,7%,2.1µM*,5%,-23%,i
Clc1ccc(Nc2ccccc2)nn1,3%,2%,i,-8%,20%,i
O=C(CSc1nnc(COc2ccccc2)o1)NC1CC2CCC1C2 (stereo not drawn),0%,-4%,i,-7%,5%,i
COc1ccc([C@H]2C[C@H](n3cc(-c4ccc(F)cc4)nn3)[C@@H](O)CN2Cc2cccs2)cc1,2%,.,i,.,4%,i
CCc1c(-c2cccc(Cl)c2)ncn1Cc1cccc(-c2ccccc2)c1,?,.,16µM*,.,?,?
CCOC(=O)N1CCN(c2ccccc2OC)CC1,24%,-2%,i,-11%,21%,i
C/C(=N\Nc1ccc([N+](=O)[O-])cc1)c1ccc(O)cc1,?,15µM*,i,23µM*,?,i
CCOC(=O)CSc1[nH]c2cc(OC)ccc2c1[N+](=O)[O-],5%,1%,i,-1%,17%,i
CCOc1cc(C(=O)Nc2ccc(C)cc2C)ccc1OCC(=O)N1CCCCC1,2%,-3%,i,-1%,8%,i
Cc1cc(C)n(-c2nc(SCCN(C)C)c3c4c(sc3n2)COC(C)(C)C4)n1,?,?,?,?,18µM*,i
